Screens (PubChem BioAssay)
Most compounds without a hit are left out; they make up all but 6% or so of the library.
D1 antagonist: human D1 dopamine receptor antagonism; activity change, negative = inhibition, % at 10 µM; AID 504652; HEK293 TREx D1 cells, calcium flux, dopamine EC80; hits give low values; 360,000 compounds, 3.2% hits; P21728; in the data active means activity change below about -30%
Target sequence (P21728 whole entry, looked up): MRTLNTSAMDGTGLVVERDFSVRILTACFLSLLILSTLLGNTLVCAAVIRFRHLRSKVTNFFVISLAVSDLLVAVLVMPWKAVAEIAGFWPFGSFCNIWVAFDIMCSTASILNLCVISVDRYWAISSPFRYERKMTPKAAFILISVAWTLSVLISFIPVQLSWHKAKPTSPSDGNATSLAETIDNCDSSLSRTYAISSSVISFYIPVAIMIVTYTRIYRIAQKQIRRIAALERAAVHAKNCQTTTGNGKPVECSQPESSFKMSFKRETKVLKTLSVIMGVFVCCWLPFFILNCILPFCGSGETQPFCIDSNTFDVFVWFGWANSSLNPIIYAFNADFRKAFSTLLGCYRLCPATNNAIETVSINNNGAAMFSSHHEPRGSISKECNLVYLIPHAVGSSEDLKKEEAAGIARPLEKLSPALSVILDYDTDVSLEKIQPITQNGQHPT
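Using tetracycline-induced force-coupled D1 Hek293 cells and a calcium dye, signals were followed for 180 s after compound, then for 180 s after EC80 dopamine, to detect inhibitors.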
D1 ag: activates the human D1 dopamine receptor. P21728. HEK293 T-REx D1 cells, calcium flux, agonist mode. activation, % at 2 µM. 360,000 compounds, 1% hits. AID 504660; in the data active means activation above about 30%
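Agonism was scored from calcium flux recorded over 180 s (1 read/s) after pintool compound addition, following a 10-cycle baseline. Cells were inducible force-coupled HEK293 TREx D1, plated overnight at 30 C and loaded with no-wash calcium dye.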
D1 potentiator: enhances dopamine response at the human D1 receptor | AID 504651 | HEK293 TREx D1 cells, calcium flux, dopamine EC20 potentiation | P21728 | potentiation, % at 10 µM | 360,000 compounds, 0.036% hits; in the data active means potentiation above about 30%
D3 ag: D3 dopamine receptor (human) agonism. P35462. D3R DiscoveRx beta-arrestin cells, luminescence, 90 min. max activation, %. 410,000 compounds, 0.58% hits; in the data active means max activation above about 30%
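Agonist mode: compounds and dopamine controls were applied to plated cells for 90 min at 37 degrees C after an overnight attachment at 1500 cells/well. Luminescent read-out followed 30 - 60 minutes at room temperature with DiscoveRx detection reagent.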
DRD3 antagonist: D3 dopamine receptor (human) antagonism; D3R cells, DiscoveRx beta-arrestin luminescence, antagonist mode; hits give low values; max response, negative = inhibition, %; 360,000 compounds, 2.5% hits; AID 652054; in the data active means max response below about -50%
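Cells plated overnight at 1500 cells/well, then exposed to library compounds with dopamine controls for 90 minutes at 37 degrees C. DiscoveRx reagent added for 30–60 minutes at room temperature; luminescence read, quantitative HTS format.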
Each line names hits and unclear results; the compound was inactive in the other large screens; ! = not active in a repeat.

COc1ccc(S(=O)(=O)N2CCN(CCOc3ccccc3Cl)CC2)cc1OC	D1 antagonist -51, D3 ag 36
COc1ccc(OCC(O)CN(C2CCCCC2)C2CCCCC2)cc1 (centres undefined)	none
O=S(=O)(Nc1c(Br)cc(Br)c2cccnc12)C1CCCCC1	none (no result: D3 ag, DRD3 antagonist)
CCC1C/C(=C/c2ccco2)C(=O)/C(=C/c2ccco2)C1 (centres undefined)	D1 ag 37 (no result: D3 ag, DRD3 antagonist)
O=C1Cc2cc(NS(=O)(=O)c3ccc(Cl)cc3)cc3c2N1CCC3	none
CCN(CCCn1c(=S)[nH]c2ncccc2c1=O)c1ccccc1	none
COc1cc(C(=O)Oc2c(CN3CCOCC3)cc(Cl)c3cccnc23)cc(OC)c1OC	DRD3 antagonist -111.3
CCN(CC)c1ccc2cc(-c3nnc(-c4ccncc4)o3)c(=O)oc2c1	D1 ag 199.3
COc1ccc(OC(C)C(=O)N(C)Cc2nc(-c3ccc(OC)cc3)no2)cc1 (centres undefined)	D3 ag 40
Cc1ccc(C(=O)C2CCN(CC(=O)NC3CCCC3)CC2)cc1	none
O=C(Nc1ccc(F)cc1)c1ccc(CN2CCc3ccccc3C2)cc1	none
COCCCNC(=O)c1ccc(Cn2c(=O)c3ccccc3n(CC(N)=O)c2=O)cc1	none (no result: DRD3 antagonist)
CN(C(=O)COC(=O)c1ccccc1OCc1ccc(F)cc1)C1CCS(=O)(=O)C1 (centres undefined)	D1 antagonist -31
COc1cc(OC)cc(-c2c(-c3cccs3)c3cc(-c4ccc(C(N)=O)cc4)ccc3n2C)c1	D3 ag 39 (no result: D1 antagonist, D1 ag, D1 potentiator)
NCCSc1c(-c2ccc(Cl)cc2)[nH]c2ccccc12	none
COc1ccc(/C=C/C(=O)c2c(C)nc3ccccn23)cc1	D3 ag 38
C=CCC(Nc1ccccc1)c1ccc(OC)c(OC)c1 (centres undefined)	D1 antagonist -40 (no result: D3 ag, DRD3 antagonist)
NC(=O)CSc1nnc(-c2ccco2)n1N	none
CC(=O)CSc1ccc(-c2nc3cc(C)c(C)cc3[nH]2)cn1	none
CC1(C)NC(=O)N(CCCCOc2ccccc2[N+](=O)[O-])C1=O	none (no result: D3 ag, DRD3 antagonist)
CCOC(=O)CCN(c1ccccc1)S(=O)(=O)c1cc(-c2cc(C)no2)ccc1C	none (no result: DRD3 antagonist)
CCCCNc1c(-c2ccc(SC3CCCCC3)c(OC)c2)nc2ccc(C)cn12	none (no result: D1 antagonist, D1 ag, D1 potentiator)
O=[N+]([O-])c1ccc(S(=O)(=O)c2ccccc2)nc1	D1 antagonist -40, DRD3 antagonist -151
CCOc1ccccc1/C=N/NC(=O)Cc1csc(Nc2cccc(C(F)(F)F)c2)n1	none
C[C@@H](C(=O)Nc1ccc2ccccc2c1)[C@H]1C[C@]1(C)[C@H](NC(=O)c1cccnc1)c1ccccc1	DRD3 antagonist -50
OCC[C@H]1C[C@@H](O)[C@H](O)[C@@]2(Cc3ccccc3CO2)O1	none
CCOC(=O)c1c(C)[nH]c(C)c1S(=O)(=O)N1CCCC(C(=O)NCc2ccc(Cl)cc2)C1 (centres undefined)	D1 antagonist -31 (no result: DRD3 antagonist)
Cc1ccc(C)c(NC(=O)c2ccccc2NS(=O)(=O)c2cc([N+](=O)[O-])ccc2C)c1	D1 antagonist -50
COc1ccc(-c2ccc(=O)n(CC(=O)Nc3ccc(OC)c(OC)c3)n2)cc1	D1 antagonist -40 (no result: DRD3 antagonist)
Cc1cc(SCc2ccc([N+](=O)[O-])cc2)nc(=O)[nH]1	none
COc1ccccc1C(=O)N1CCC(N2CCN(c3ccccc3)CC2)CC1	D3 ag 53
O=C(CN1CCN(c2ccccn2)CC1)Nc1cc(C(F)(F)F)ccc1Cl	none
CCOC(=O)C1CCCN(CCC(=O)Nc2ccc(Br)c(C)c2)C1 (centres undefined)	DRD3 antagonist -54.4
CCc1ccc(/C=C/C(=O)c2ccc(S(=O)(=O)N(C)C)cc2)cc1	D1 antagonist -62, D1 ag 50
CCOC(=O)c1ccc(NC(=O)CN2C(=O)CC(c3ccc(C)c(C)c3)=Nc3ccccc32)cc1	none (no result: DRD3 antagonist)
CCOc1ccccc1CNC(=O)C1CCN(S(=O)(=O)c2c(C)noc2/C=C/c2ccc(C)cc2)CC1	none (no result: DRD3 antagonist)
COc1ccccc1N1CCN(C(=S)Nc2cccc(C)c2)CC1	none
Cc1ccc(C)c(OCC(O)CN2CCC(Cc3ccccc3)CC2)c1 (centres undefined)	D1 antagonist -78.4, D1 ag 47.4
COCCNC(=O)c1cc(Sc2ccc(F)cc2F)nc2ccccc12	none (no result: DRD3 antagonist)
CCOC(=O)N1CCC(NC(=O)c2cnn(-c3ccc(OC)cc3)c2C2CCN(C(=O)OC(C)(C)C)CC2)CC1	none (no result: DRD3 antagonist)
COc1ccc(-c2nc3c4ccccc4n(CC(=O)N4CCN(c5ccccc5F)CC4)c(=O)n3n2)cc1	none (no result: D1 antagonist, DRD3 antagonist)
COc1cc(CNCc2ccccn2)ccc1OCc1ccc(Cl)cc1Cl	DRD3 antagonist -67
CCCCN(C)CCCNC(=O)c1cc(-c2cccnc2)nc2ccccc12	D1 antagonist -59!
Cn1nc(C(F)(F)F)c(-c2cccc(C(F)(F)F)c2)c1NC(=O)Nc1ccc(F)cc1	D1 antagonist -31
Cc1ccccc1Nc1nnc(-c2ccc(C)c(S(=O)(=O)N3CCCCC3)c2)c2ccccc12	none (no result: DRD3 antagonist)
COC(=O)c1ccccc1NC(=O)Cn1c(=O)n(CCCC(=O)NCCc2ccc(OC)c(OC)c2)c(=O)c2ccccc21	D1 antagonist -32 (no result: DRD3 antagonist)
